Screens as filed in PubChem BioAssay.
Pf growth 48h – P. falciparum growth inhibition at 48 hours (one generation). P. falciparum luciferase growth in erythrocytes, 48 h. Potency, µM (top dose mostly 28.7 µM), actives largely listed as inhibitors. actives 5.9% (n = 310,000)
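Luminescence readout; reporter = integrated firefly luciferase in P. falciparum. RBC culture at 2% hematocrit, 0.1% parasitemia final, 37 C/5% CO2; decreased signal taken as growth inhibition.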
SARS PLpro yeast – inhibitors of SARS-CoV papain-like protease in yeast; Potency, µM (top dose mostly 32.9 µM), hits mostly activators; S. cerevisiae expressing SARS-CoV PLpro, growth rescue; actives 0.19% (n = 330,000); calls by dose curve; note: nearly all actives have a fitted effect of over 55% in size
Pf growth 96h – inhibits malaria parasite growth, 96 h; P. falciparum luciferase reporter growth, 96 h; Potency, µM (top dose mostly 28.7 µM), usual class: inhibitors; actives 6.9% (n = 320,000)
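Infected RBCs, 2% Hct / 0.05% parasitemia final; luciferase-reporter P. falciparum; cpd 96 h, 37 C, 5% CO2; luciferase detection reagent; luminescence.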
AMA1-RON2 inh – inhibitors of Plasmodium falciparum AMA1-RON2 interaction; AlphaScreen AMA1-biotinylated RON2 peptide binding; actives 0.2% (n = 360,000); AID 720542; Potency, µM (top dose mostly 58.2 µM), most hits filed as inhibitors; note: nearly all actives have a fitted effect of over 45% in size
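AMA1 (3D7) with his tag at 25 nM final met compounds first, then biotinylated RON2 peptide at 25 nM; detection used donor plus acceptor beads, 10 µg/mL apiece, read by AlphaScreen after 30 min at room temperature.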
Of the large screens only hits and unclear results are named; the others gave an inactive call; ! = not active in a repeat. In the library only some 9.4% were active in any assay of this set; here they are far more common. Unless noted, calls come from the whole dose curve; as a rule, active = well fitted curve in the direction sought with a large enough effect; inconclusive = small, poorly fitted or top-dose-only effect, or another doubt; inactive = no such curve, though single readings can be large; an effect the other way counts as inactive or inconclusive.

O=C(c1ccc(Cl)cc1)C1C2C(=O)N(c3ccccc3)C(=O)C2C2CCCN21 (stereo not given)	Pf growth 48h inconclusive, Pf growth 96h 15µM
O=S(=O)(c1ccc(-c2ccon2)s1)N1CCN(c2ccncc2)CC1	Pf growth 48h 1.3µM
O=C1OCCN1C(=O)[C@H]1[C@H](c2ccc(Cl)cc2)C(c2ccccc2)=NN1c1ccccc1	none (no result: Pf growth 48h, Pf growth 96h)
Cn1c(=O)c(C(=O)NNC(=O)c2ccccc2Cl)c(O)c2ccccc21	none
CCN(CC)C(=O)CSc1nc2c(sc(=S)n2-c2ccccc2OC)c(=O)n1-c1ccccc1	Pf growth 48h 12µM, Pf growth 96h inconclusive
CC(=O)c1ccc(S(=O)(=O)NCCC(=O)NCCc2c[nH]c3ccccc23)cc1	Pf growth 48h inconclusive
Cc1cccc2cc(COC(=O)c3ccccc3)c(=O)[nH]c12	none
O=C(Nc1cnn(Cc2ccc(Cl)cc2)c1)c1ccc([N+](=O)[O-])cc1	Pf growth 48h inconclusive, Pf growth 96h inconclusive
CC1=CC(=O)C2=C(C)CC(O)C3C(C)C(=O)OC3C12 (stereo not given)	Pf growth 96h 13.1µM
O=C(c1ccc(F)cc1)N(Cc1cccs1)C1CCS(=O)(=O)C1 (stereo not given)	Pf growth 96h inconclusive
O=C(NCCc1c[nH]c2ccccc12)C(=O)NCC(c1cccnc1)N1CCN(c2ccccc2)CC1 (stereo not given)	Pf growth 48h 13.1µM, Pf growth 96h 8.28µM
O=c1c2ccccc2nc(COc2ccccc2)n1/N=C/c1cn[nH]c1-c1ccccc1	Pf growth 48h inconclusive, Pf growth 96h 10µM
Cc1c(C(=O)NC(=S)NCc2cccnc2)cccc1[N+](=O)[O-]	none
CCCCCC(=O)Nc1cc(S(=O)(=O)N2CCOCC2)ccc1N1CCCC1	none
CCOc1ccc(NC(=O)CSc2nc3ccsc3c(=O)n2CCC(=O)O)cc1	none
CCCc1cc(=O)oc2c3c(cc(OCC(=O)N[C@@H](C)C(=O)O)c12)OC(C)(C)CC3	none
COc1cc(C(C)=O)ccc1OCC(=O)Nc1cc(Cl)ccc1-n1cncn1	none
Cc1ccc(/C(N)=N/OC(=O)N2c3ccccc3Sc3ccccc32)cc1	none (no result: Pf growth 48h, SARS PLpro yeast, Pf growth 96h)
O=C(/C=C/c1cccc(C(F)(F)F)c1)Nc1cccc(C(F)(F)F)c1	Pf growth 48h 7.38µM, Pf growth 96h inconclusive
COc1cc(OC)cc(C(=O)NCC(=O)N2CCN(c3ccc(O)cc3)CC2)c1	Pf growth 96h inconclusive
CN1OC[C@@H]2CN[C@H](c3cccc(-c4cc(Cl)cc(Cl)c4)c3)C[C@@H]21	none (no result: Pf growth 48h, SARS PLpro yeast, Pf growth 96h)
CN(Cc1ccccc1)C(=O)CCC1CCN(S(=O)(=O)N(C)C)CC1	Pf growth 96h inconclusive
O=C1C2C3C=CC(C3)C2C(=O)N1c1nc2ccccc2s1 (stereo not given)	Pf growth 96h 8.3µM
CC1(C)N(OCc2ccccc2)C(=O)C(=O)N(OCc2ccccc2)C1(C)C	none (no result: Pf growth 96h)
Cc1ccc(NS(=O)(=O)c2cc(NC(=O)c3ccc4c(c3)NC(=O)CS4)ccc2Cl)c(C)c1	Pf growth 96h 7.4µM
Cc1cc(C[n+]2ccccc2)c2nsnc2c1	Pf growth 48h 2.08µM (no result: Pf growth 96h)
CCCN(CCC)C(=O)CC(c1ccccc1)c1ccco1 (stereo not given)	Pf growth 48h 12µM, Pf growth 96h inconclusive
Cn1c(=O)c(C(=O)Nc2ccccn2)c(O)c2ccccc21	Pf growth 96h 10µM
Cc1cccc(OCC(=O)Nc2ccc(S(=O)(=O)N3CCCC3)cc2)c1	Pf growth 48h inconclusive
CN(Cc1ccccc1)CC(O)COc1ccc(CNCc2cccnc2)cc1 (stereo not given)	Pf growth 48h 9.28µM, Pf growth 96h 8.28µM
COc1ccccc1NC(=O)Nc1c(C)nn(C)c1C	none
Cn1c(=O)c(C(=O)NNC(=O)c2ccccc2Br)c(O)c2ccccc21	Pf growth 96h 2.1µM
O=C(Nc1cccc(C(=O)O)c1)/C(=C/c1ccc([N+](=O)[O-])cc1)NC(=O)c1ccccc1	none
OCCNc1ncnc2c1c(-c1ccccc1)c(-c1ccccc1)n2Cc1ccco1	none (no result: Pf growth 48h)
CC1=C(C(=O)OCc2ccccc2)C(c2ccc(Cl)cc2Cl)NC(=O)N1CCCCCC(=O)O (stereo not given)	Pf growth 96h inconclusive
COc1ccc(NC(=O)CSc2nnc(Cc3cccn3C)n2-c2ccc(F)cc2)cc1OC	Pf growth 48h inconclusive, Pf growth 96h inconclusive
O=C(/C=C/c1cn(CC(O)CN2CCCCCC2)c2ccccc12)c1cccs1 (stereo not given)	Pf growth 48h 11.7µM
Cc1ccc(C2(c3noc(CN(C)Cc4cnn(C)c4)n3)CCCC2)cc1	Pf growth 96h 12µM
O=C1C(O)=C(O)C(=O)c2ccccc21	none (no result: Pf growth 48h, SARS PLpro yeast, Pf growth 96h)
CCC(CC)Nc1ccc(C(CC(N)=O)NC(=O)c2ccccc2)cc1[N+](=O)[O-] (stereo not given)	Pf growth 96h inconclusive
O=C(NCC(c1cccnc1)N1CCN(c2ccc(F)cc2)CC1)c1cccc(Cl)c1 (stereo not given)	Pf growth 48h 11.7µM
C=CC1CN2CCC1CC2C(OC(=O)OCC)c1ccnc2ccc(OC)cc12 (stereo not given)	Pf growth 48h 1.69µM, Pf growth 96h 0.757µM (no result: SARS PLpro yeast, AMA1-RON2 inh)
NS(=O)(=O)c1ccc2nc(NC(=O)c3ccc(Br)o3)sc2c1	Pf growth 96h 10µM
COc1ccccc1CN1C(=O)CN(C2CCCCCC2)C(=O)C1c1ccc(F)cc1 (stereo not given)	Pf growth 48h inconclusive, Pf growth 96h 10.4µM
Cc1nn(-c2ccc(Cl)cc2)c2sc(C(=O)N3CCN(C(=O)c4ccco4)CC3)cc12	Pf growth 96h 10µM (no result: AMA1-RON2 inh)
Cc1ccc(-c2cc(C(F)F)n3ncc(C(=O)Nc4c(C)nn(Cc5c(Cl)cccc5Cl)c4C)c3n2)cc1	Pf growth 48h inconclusive, Pf growth 96h 2.3µM
COCCCNC(=O)c1cc(Nc2ccc(OC)cc2OC)nc2ccccc12	none
Cn1cccc1Cc1nnc(SCC(=O)Nc2ccc3c(c2)OCCO3)n1-c1ccc(F)cc1	none
CCCSCCCNC(=O)c1ccccc1NC(=O)C1=CSCCO1	Pf growth 96h 13µM
COC(=O)c1ccc(C)c(NC(=O)c2nn(C)c(=O)c3ccccc23)c1	Pf growth 48h inconclusive, Pf growth 96h 13.1µM
CC(C)COc1ccc(C(=O)Nc2cc(S(=O)(=O)N3CCOCC3)ccc2N2CCCC2)cc1	Pf growth 48h 8.28µM, Pf growth 96h inconclusive
O=C(NC1CCN(c2ncccn2)CC1)c1ccccc1F	none
CN(Cc1ccccc1)C(=O)c1nc2ccccn2c1CNCCOc1cccnc1	Pf growth 48h inconclusive
Cc1cccc(N2CCN(C(=O)C3CCN(c4nnc(-n5cccc5)s4)CC3)CC2C)c1 (stereo not given)	Pf growth 48h 13µM, Pf growth 96h inconclusive
O=C(CCCN1CCC(O)(c2ccc(Br)cc2)CC1)c1ccc(F)cc1	Pf growth 48h 8.28µM, Pf growth 96h 4.05µM (no result: SARS PLpro yeast)
